Records with an inconclusive call do not appear. Active and inactive are the calls of the source. The calls were made as follows: active = hit-call score of the fitted dose curve at least 0.9, where 1 is the maximum; inconclusive = response in the unintended direction; inactive = score below 0.9.
Columns and labels:
NCBI gene 100848466 = assay: NVS_NR_bPR: NovaScreen (NVS) Nuclear Receptor Binding Assay for bovine Progextron Receptor (PR) (AID 2283343);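 also: actives lower bound radioligand signal below DMSO meaning displacement of the label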
In short: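 Bovine uterine membrane preparation, cell-free; radioligand competitive displacement measured by scintillation counting 18 hours after dosing. Loss of signal versus DMSO baseline indicates binding; primary HTS single concentration 25 uM in duplicate, actives followed in concentration series.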

[1] = target: chimpanzee Androgen Receptor (AR), AR (gene 747460) (UniProt O97775); assay: NVS_NR_cAR: NovaScreen (NVS) Nuclear Receptor Binding Assay for chimpanzee Androgen Receptor (AR) (AID 2283346);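 also: radioligand displacement from AR measured by scintillation counting in a cell-free assay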
Sequence of chimpanzee Androgen Receptor (AR), AR (gene 747460) (O97775 whole entry, looked up): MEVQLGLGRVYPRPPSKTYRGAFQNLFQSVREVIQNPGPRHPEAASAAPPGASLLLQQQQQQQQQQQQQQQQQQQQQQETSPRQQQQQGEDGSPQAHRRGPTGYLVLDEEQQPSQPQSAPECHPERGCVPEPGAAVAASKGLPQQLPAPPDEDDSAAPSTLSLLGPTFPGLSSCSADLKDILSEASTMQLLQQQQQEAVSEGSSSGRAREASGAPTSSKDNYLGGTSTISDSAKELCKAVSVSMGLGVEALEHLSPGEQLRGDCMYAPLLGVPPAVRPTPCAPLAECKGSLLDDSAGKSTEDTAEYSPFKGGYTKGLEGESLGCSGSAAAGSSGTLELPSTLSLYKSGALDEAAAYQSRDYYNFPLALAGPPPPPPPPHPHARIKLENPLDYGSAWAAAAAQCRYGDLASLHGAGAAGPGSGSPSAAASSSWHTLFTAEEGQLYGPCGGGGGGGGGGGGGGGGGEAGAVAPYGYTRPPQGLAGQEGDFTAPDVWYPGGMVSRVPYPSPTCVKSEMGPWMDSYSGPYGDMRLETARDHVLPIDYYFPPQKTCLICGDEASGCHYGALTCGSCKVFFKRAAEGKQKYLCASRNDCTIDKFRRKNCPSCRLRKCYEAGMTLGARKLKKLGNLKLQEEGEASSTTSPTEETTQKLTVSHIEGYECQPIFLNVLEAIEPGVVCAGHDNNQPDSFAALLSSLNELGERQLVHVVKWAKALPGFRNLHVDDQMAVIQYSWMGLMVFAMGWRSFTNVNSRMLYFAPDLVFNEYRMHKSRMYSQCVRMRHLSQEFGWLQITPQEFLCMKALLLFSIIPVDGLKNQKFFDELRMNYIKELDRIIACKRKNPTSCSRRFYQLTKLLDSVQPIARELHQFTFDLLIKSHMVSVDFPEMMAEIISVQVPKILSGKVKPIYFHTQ
In short: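 Cell-free radioligand displacement using receptor protein extracted from Sf9/Sf21 cells; bound radioligand measured by scintillation counting 72 hours after chemical dosing. Loss of signal versus DMSO baseline indicates binding; primary screen single-concentration in duplicate at 25 uM, actives followed in concentration series.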

[2] = target: Estrogen receptor (Homo sapiens) (UniProt P03372); assay: NVS_NR_hER: NovaScreen (NVS) Nuclear Receptor Binding Assay for human Estrogen Receptor (ER) (AID 2283348)
Sequence of Estrogen receptor (Homo sapiens) (P03372 whole entry, looked up, the tested form may be a part): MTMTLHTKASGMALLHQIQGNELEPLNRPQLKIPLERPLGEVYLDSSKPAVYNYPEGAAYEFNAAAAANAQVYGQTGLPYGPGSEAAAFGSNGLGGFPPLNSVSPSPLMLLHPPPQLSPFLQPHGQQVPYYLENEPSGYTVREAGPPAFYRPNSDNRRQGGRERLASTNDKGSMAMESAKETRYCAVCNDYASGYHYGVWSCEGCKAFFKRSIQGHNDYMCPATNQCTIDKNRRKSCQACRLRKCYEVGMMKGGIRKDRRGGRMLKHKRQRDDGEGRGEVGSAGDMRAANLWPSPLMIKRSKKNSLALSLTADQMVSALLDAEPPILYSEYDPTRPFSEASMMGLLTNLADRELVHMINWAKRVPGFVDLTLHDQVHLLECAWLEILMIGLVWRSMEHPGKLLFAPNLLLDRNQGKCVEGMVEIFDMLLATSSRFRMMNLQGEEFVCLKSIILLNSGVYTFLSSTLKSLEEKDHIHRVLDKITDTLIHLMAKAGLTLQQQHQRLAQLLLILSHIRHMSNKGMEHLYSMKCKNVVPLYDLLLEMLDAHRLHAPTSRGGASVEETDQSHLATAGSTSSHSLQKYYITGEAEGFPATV
In short: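 Cell-free radioligand binding with protein extracted from MCF7 cells; scintillation counting 18 hours after dosing. Loss of signal versus DMSO baseline read as displacement; primary single-concentration screen at 25 uM in duplicate, actives retested in concentration series.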

[3] = target: Estrogen receptor (Homo sapiens) (UniProt P03372); assay: OT_ER_ERaERa_1440: Odyssey Thera (OT) 24-hour HEK293T Protein-Complementation Assay for Estrogen Receptor-alpha/-alpha Homodimer (AID 2283349);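 also: hits raise fluorescence above DMSO for agonists and antagonists alike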
In short: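 Readout is the rise in mean fluorescence from reporter fragment complementation when ERα LBD (aa 310-547) units dimerize in HEK293T cells. Measured 24 h after dosing and analysed as increase over DMSO control.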

[4] = target: Estrogen receptor (Homo sapiens) (UniProt P03372); assay: OT_ER_ERaERa_0480: Odyssey Thera (OT) 8-hour HEK293T Protein-Complementation Assay for Estrogen Receptor-alpha/-alpha Homodimer (AID 2283351);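 also: rise in fluorescence from reassembled reporter fragments on ERα LBD homodimer in nucleus or whole cell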
In short: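 The readout is complementation of fragments fused to the human ER alpha ligand-binding domain (aa 310-547), stably expressed in HEK293T cells. After 8 h of exposure, the increase in nuclear/cytoplasmic fluorescence was measured by laser scanning cytometry and fitted relative to DMSO.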

[5] = target: T1, Estrogen receptor (Homo sapiens) + Estrogen receptor beta (Homo sapiens) (UniProt P03372+Q92731); assay: OT_ER_ERaERb_0480: Odyssey Thera (OT) 8-hour HEK293T Protein-Complementation Assay for Estrogen Receptor-alpha/-beta Heterodimer (AID 2283352)
T1 sequence (P03372 whole entry, looked up, the tested form may be a part): as above
T1 sequence (Q92731 whole entry, looked up, the tested form may be a part): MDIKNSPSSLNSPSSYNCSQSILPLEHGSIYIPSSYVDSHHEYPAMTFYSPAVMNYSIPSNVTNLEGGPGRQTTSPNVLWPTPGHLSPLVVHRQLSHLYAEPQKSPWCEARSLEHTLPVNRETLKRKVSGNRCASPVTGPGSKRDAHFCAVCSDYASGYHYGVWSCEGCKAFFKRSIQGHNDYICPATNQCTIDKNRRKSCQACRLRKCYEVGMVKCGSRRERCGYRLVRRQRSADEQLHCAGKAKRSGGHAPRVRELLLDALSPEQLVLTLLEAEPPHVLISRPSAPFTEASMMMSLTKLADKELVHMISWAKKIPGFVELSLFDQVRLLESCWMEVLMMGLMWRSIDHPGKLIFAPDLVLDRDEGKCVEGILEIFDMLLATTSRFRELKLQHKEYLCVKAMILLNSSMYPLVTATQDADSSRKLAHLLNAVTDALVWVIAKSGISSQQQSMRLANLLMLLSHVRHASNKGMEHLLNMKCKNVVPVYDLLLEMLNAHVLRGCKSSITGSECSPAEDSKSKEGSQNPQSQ
In short: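 HEK293T protein-fragment complementation assay of ER-alpha/ER-beta LBD heterodimerisation, read 8 h after dosing. Mean nuclear/cytoplasmic fluorescence intensity measured by laser scanning cytometry; gain of signal fitted relative to DMSO.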

[6] = target: rat Mineralocorticoid Receptor (MR), Nr3c2 (gene 25672) (UniProt P22199); assay: NVS_NR_rMR: NovaScreen (NVS) Nuclear Receptor Binding Assay for rat Mineralocorticoid Receptor (MR) (AID 2283355)
In short: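 Cell-free radioligand binding to MR in adrenalectomized rat brain supernatant, scintillation counted 24 h after dosing. Loss of signal versus DMSO baseline marks displacement. Primary screen in duplicate at 25 uM; actives retested as concentration series.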

[7] = target: T1, Estrogen receptor (Homo sapiens) + Estrogen receptor beta (Homo sapiens); assay: OT_ER_ERaERb_1440: Odyssey Thera (OT) 24-hour HEK293T Protein-Complementation Assay for Estrogen Receptor-alpha/-beta Homodimer (AID 2283356);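 also: heteromer of ER alpha and ER beta binding domains; hits raise reporter fluorescence and both agonists and antagonists give an increase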
In short: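 HEK293T stably expressing a PCA of ER alpha LBD (aa 310-547) and ER beta LBD (aa 263-489). After 24 h compound exposure, mean fluorescence intensity in nucleus (agonists) or nucleus and cytoplasm (antagonists) measured by laser scanning cytometry versus vehicle.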

PGR (gene 5241) = PGR (gene 5241) (UniProt P06401); assay: NVS_NR_hPR: NovaScreen (NVS) Nuclear Receptor Binding Assay for human Progestron Receptor (PR) (AID 2283360)
In short: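 Competitive displacement of a labelled radioligand from T47D-derived receptor protein is measured in a cell-free format. Initial testing uses 25 uM in duplicate, with positive and negative controls on every plate.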

[8] = target: Glucocorticoid receptor (Homo sapiens) (UniProt P04150); assay: NVS_NR_hGR: NovaScreen (NVS) Nuclear Receptor Binding Assay for human Glucocorticoid Receptor (GR) (AID 2283363);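 as to AC50: activity is loss of specific radioligand binding signal relative to DMSO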
Sequence of Glucocorticoid receptor (Homo sapiens) (P04150 whole entry, looked up): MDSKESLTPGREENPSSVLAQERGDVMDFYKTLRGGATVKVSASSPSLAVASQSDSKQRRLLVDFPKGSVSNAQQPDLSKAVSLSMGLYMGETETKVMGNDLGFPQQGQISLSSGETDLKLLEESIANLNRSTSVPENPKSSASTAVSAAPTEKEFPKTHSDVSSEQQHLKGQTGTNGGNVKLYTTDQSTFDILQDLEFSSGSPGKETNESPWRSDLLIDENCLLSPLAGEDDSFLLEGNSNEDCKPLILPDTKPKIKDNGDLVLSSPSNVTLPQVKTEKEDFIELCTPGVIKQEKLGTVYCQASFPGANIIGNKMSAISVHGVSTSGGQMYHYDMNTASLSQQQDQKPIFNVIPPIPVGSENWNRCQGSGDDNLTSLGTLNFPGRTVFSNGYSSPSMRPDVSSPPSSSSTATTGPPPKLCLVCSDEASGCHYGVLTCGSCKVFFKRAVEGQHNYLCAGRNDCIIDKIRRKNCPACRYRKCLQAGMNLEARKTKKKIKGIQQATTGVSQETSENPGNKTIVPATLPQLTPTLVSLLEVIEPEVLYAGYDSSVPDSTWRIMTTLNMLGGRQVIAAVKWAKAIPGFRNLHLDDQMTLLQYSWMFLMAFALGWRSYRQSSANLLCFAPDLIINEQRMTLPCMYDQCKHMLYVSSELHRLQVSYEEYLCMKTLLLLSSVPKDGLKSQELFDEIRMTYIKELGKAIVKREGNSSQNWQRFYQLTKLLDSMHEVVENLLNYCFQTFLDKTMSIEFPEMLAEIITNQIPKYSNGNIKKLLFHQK
In short: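 Cell-free radioligand binding with extracted receptor protein, read by filter-based scintillation counting 16 hours after dosing. Loss of specific signal versus DMSO baseline was scored. Primary screen ran in duplicate at 25 uM; actives were followed up in concentration series.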

[9] = target: Androgen Receptor/SRC-1 Co-activator, AR (gene 367) (UniProt P10275); assay: OT_AR_ARSRC1_0960: Odyssey Thera (OT) 16-hour HEK293T Protein-Complementation Assay for Androgen Receptor/SRC-1 Co-activator (AID 2283353);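 also: actives raise the signal above DMSO so potency reflects increased AR and SRC-1 complex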
Sequence of Androgen Receptor/SRC-1 Co-activator, AR (gene 367) (P10275 whole entry, looked up, the tested form may be a part): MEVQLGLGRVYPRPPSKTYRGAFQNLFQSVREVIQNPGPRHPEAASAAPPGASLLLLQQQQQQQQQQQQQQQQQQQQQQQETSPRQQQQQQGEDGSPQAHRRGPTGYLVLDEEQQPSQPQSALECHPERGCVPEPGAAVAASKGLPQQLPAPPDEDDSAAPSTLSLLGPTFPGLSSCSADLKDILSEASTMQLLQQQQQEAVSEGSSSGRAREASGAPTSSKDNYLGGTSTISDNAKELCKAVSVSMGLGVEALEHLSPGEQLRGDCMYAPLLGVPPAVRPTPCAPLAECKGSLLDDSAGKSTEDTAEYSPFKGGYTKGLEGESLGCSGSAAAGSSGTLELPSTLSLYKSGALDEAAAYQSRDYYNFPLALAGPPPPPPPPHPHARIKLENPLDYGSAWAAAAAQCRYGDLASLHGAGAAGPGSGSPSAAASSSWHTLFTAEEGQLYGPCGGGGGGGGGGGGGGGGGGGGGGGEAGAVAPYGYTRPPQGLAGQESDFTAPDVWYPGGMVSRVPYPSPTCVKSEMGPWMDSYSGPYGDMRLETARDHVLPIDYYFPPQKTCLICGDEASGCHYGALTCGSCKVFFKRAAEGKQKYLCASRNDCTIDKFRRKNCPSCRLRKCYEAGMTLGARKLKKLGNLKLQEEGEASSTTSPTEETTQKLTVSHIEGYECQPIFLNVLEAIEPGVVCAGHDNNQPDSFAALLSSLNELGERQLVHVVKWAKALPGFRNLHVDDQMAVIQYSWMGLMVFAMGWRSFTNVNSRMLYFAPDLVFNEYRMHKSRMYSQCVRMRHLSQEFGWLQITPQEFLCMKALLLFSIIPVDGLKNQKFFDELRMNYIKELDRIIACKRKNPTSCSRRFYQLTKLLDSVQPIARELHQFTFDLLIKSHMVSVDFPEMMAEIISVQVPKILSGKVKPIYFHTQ
In short: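 HEK293T cells stably expressing AR and SRC-1 fused to Venus YFP fragments, imaged 16 h after dosing. Nuclear/cytoplasmic fluorescence ratio at 488 nm from at least 400 cells per image; gain of signal relative to DMSO.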

[10] = target: Androgen Receptor/SRC-1 Co-activator, AR (gene 367) (UniProt P10275); assay: OT_AR_ARSRC1_0480: Odyssey Thera (OT) 8-hour HEK293T Protein-Complementation Assay for Androgen Receptor/SRC-1 Co-activator (AID 2283354);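 also: hits raise the complementation signal above DMSO so AC50 marks enhancers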
In short: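 HEK293T cells stably expressing AR and SRC-1 fused to split Venus YFP fragments via (Gly4Ser)2 linkers were read 8 h after compound dosing. Complementation was imaged at 488 and 635nm, and nuclear/cytoplasmic fluorescence ratio (488nm) was taken over ≥400 cells; gain-of-signal versus DMSO.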

[11] = target: human Peroxisome Proliferator-activated Receptor alpha (PPARa), PPARA (gene 5465) (UniProt Q07869); assay: NVS_NR_hPPARa: NovaScreen (NVS) Nuclear Receptor Binding Assay for human Peroxisome Proliferator-activated Receptor alpha (PPARa) (AID 2283359);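 also: activity means loss of TR-FRET signal versus DMSO baseline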
Sequence of human Peroxisome Proliferator-activated Receptor alpha (PPARa), PPARA (gene 5465) (Q07869 whole entry, looked up): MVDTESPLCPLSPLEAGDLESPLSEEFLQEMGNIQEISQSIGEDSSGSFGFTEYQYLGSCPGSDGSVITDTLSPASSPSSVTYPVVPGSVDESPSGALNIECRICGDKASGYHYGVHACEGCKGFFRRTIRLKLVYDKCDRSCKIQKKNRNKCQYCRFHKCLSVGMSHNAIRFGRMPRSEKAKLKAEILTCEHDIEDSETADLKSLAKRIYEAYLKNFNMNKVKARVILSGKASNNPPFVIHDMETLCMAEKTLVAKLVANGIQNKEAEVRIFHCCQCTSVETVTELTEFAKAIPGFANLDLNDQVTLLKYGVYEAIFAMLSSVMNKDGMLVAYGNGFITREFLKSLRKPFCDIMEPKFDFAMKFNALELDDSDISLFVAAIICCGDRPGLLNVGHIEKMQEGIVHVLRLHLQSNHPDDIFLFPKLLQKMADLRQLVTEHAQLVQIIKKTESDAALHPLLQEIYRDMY
In short: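 Cell-free binding assay with extracted human protein, read by TR-FRET 1 h after chemical dosing. Loss of signal relative to DMSO baseline indicates binding. Primary screen used duplicate single concentration (25 uM); actives followed up in concentration series.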

[12] = target: Estrogen receptor beta (Homo sapiens) (UniProt Q92731); assay: OT_ER_ERbERb_0480: Odyssey Thera (OT) 8-hour HEK293T Protein-Complementation Assay for Estrogen Receptor-beta/-beta Homodimer (AID 2283357);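 also: active means signal gain over DMSO baseline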
Sequence of Estrogen receptor beta (Homo sapiens) (Q92731 whole entry, looked up, the tested form may be a part): as the sequence (Q92731 whole entry, looked up, the tested form may be a part) above
In short: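 Readout: increase in mean fluorescence intensity (nucleus for agonists; nucleus plus cytoplasm for antagonists) relative to DMSO, from a reporter-fragment complementation of human ER-beta LBD homodimer in HEK293T cells dosed 8 hours.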

[13] = target: Retinoic acid receptor alpha (Homo sapiens) (UniProt P10276); assay: NVS_NR_hRARa_Agonist: NovaScreen (NVS) Nuclear Receptor Binding Assay for human Retinoic Acid Alpha Receptor Agonism (RAR) (AID 2283361)
Sequence of Retinoic acid receptor alpha (Homo sapiens) (P10276 whole entry, looked up): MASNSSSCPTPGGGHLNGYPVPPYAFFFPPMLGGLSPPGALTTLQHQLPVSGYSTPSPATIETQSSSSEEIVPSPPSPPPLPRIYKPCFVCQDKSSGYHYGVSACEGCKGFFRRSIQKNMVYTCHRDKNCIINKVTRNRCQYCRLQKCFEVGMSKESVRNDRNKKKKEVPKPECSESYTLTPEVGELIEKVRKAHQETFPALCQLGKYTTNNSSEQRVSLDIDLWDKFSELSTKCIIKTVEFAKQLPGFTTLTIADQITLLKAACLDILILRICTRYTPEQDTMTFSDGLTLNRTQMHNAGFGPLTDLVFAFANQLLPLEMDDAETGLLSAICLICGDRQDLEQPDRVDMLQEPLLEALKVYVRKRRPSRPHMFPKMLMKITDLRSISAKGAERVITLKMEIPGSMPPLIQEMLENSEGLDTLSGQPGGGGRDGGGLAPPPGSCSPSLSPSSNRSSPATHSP
In short: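 Cell-free TR-FRET binding read-out with extracted human RARα protein, read 2 h after compound addition. Gain of signal scored against DMSO baseline. Primary screen at a single 25 uM in duplicate; actives then retested in concentration series.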

Question: Which results are given for `O=P(OC(CCl)CCl)(OC(CCl)CCl)OC(CCl)CCl`?
Answer: AC50 (NCBI gene 100848466): 8.22 µM (active); AC50 [1]: 13.3 µM (active); outcome [2]: inactive; outcome [3]: inactive; outcome [4]: inactive; outcome [5]: inactive; outcome [6]: inactive; outcome [7]: inactive; AC50 (PGR (gene 5241)): 5.78 µM (active); AC50 [8]: 15.5 µM (active)

Question: What does the source list for `CC(C)=CCCC(C)CCO` (stereo not drawn)?
Answer: outcome [2]: inactive; outcome [3]: inactive; outcome [4]: inactive; outcome [9]: inactive; outcome [10]: inactive; outcome [7]: inactive; outcome [11]: inactive

Question: For `C=CC(=C)CCC=C(C)C`, which outcome [3] is on record?
Answer: The outcome was “inactive”.

Question: And the outcome [4]?
Answer: Its outcome is “inactive”.

Question: And the outcome [5]?
Answer: The outcome was “inactive”.

Question: What about the outcome [7] of the same compound?
Answer: Its outcome is “inactive”.

Question: With `CC(C)CCO` as the compound, how does the outcome [3] read?
Answer: The outcome was “inactive”.

Question: What about the outcome [4] of the same compound?
Answer: Its outcome is “inactive”.

Question: What about the outcome [5] of the same compound?
Answer: The outcome was “inactive”.

Question: What about the outcome [7] of the same compound?
Answer: Its outcome is “inactive”.

Question: How did the outcome [2] turn out when `CCC(C)(C)C(=O)O[C@H]1C[C@@H](C)C=C2C=C[C@H](C)[C@H](CC[C@@H]3C[C@@H](O)CC(=O)O3)[C@H]21` was run?
Answer: The outcome was “inactive”.

Question: And the outcome [3]?
Answer: The outcome was “inactive”.

Question: What about the outcome [4] of the same compound?
Answer: Its outcome is “inactive”.

Question: What about the outcome [5] of the same compound?
Answer: The outcome was “inactive”.

Question: And the outcome [7]?
Answer: The outcome was “inactive”.

Question: And the AC50 [8]?
Answer: The AC50 was 14.5 µM (active).

Question: For `COc1ccc2sc(C(=O)Nc3nnn[nH]3)c(OC(C)C)c2c1`, which outcome [1] is on record?
Answer: Its outcome is “inactive”.

Question: What about the outcome [2] of the same compound?
Answer: The outcome was “inactive”.

Question: And the outcome [3]?
Answer: Its outcome is “inactive”.

Question: What about the outcome [4] of the same compound?
Answer: The outcome was “inactive”.

Question: And the outcome [5]?
Answer: The outcome was “inactive”.

Question: And the outcome [7]?
Answer: The outcome was “inactive”.

Question: What about the outcome [8] of the same compound?
Answer: Its outcome is “inactive”.

Question: With `Cc1ccc(N)cc1O` as the compound, how does the outcome [3] read?
Answer: Its outcome is “inactive”.

Question: What about the outcome [4] of the same compound?
Answer: The outcome was “inactive”.

Question: And the outcome [5]?
Answer: The outcome was “inactive”.

Question: What about the outcome [9] of the same compound?
Answer: The outcome was “inactive”.

Question: What about the outcome [7] of the same compound?
Answer: The outcome was “inactive”.

Question: And the outcome [11]?
Answer: Its outcome is “inactive”.

Question: Which results are given for `O=c1n(CC2CO2)c(=O)n(CC2CO2)c(=O)n1CC1CO1` (stereo not drawn)?
Answer: outcome [3]: inactive; outcome [4]: inactive; outcome [5]: inactive; outcome [7]: inactive; outcome [12]: inactive

Question: `CCCCCCCCO` was tested. Which outcome [3] did it give?
Answer: Its outcome is “inactive”.

Question: And the outcome [4]?
Answer: The outcome was “inactive”.

Question: What about the outcome [5] of the same compound?
Answer: The outcome was “inactive”.

Question: What about the outcome [7] of the same compound?
Answer: The outcome was “inactive”.

Question: And the outcome [12]?
Answer: Its outcome is “inactive”.

Question: Which results are given for `O=C(NS(=O)(=O)/C=C/c1ccccc1)c1ccc(F)cc1Cl`?
Answer: outcome [3]: inactive; outcome [4]: inactive; outcome [5]: inactive; outcome [7]: inactive

Question: Which AC50 [1] does the source give for `CCOc1cccc(-n2cc(C(=O)N3CCN(c4cc(C(=O)O)c5ccccc5c4)CC3)nc2-c2ccc(C)cc2)c1` here?
Answer: Its AC50 is 20.4 µM (active).

Question: What about the AC50 [9] of the same compound?
Answer: Its AC50 is 23.9 µM (active).

Question: And the outcome [10]?
Answer: The outcome was “inactive”.

Question: What about the outcome [12] of the same compound?
Answer: The outcome was “inactive”.

Question: And the outcome [11]?
Answer: Its outcome is “inactive”.

Question: What about the AC50 [13] of the same compound?
Answer: The AC50 was 16.2 µM (active).

Question: What about the AC50 [8] of the same compound?
Answer: Its AC50 is 14.6 µM (active).

Question: What does the source list for `COc1ccc(-n2nc(C(F)F)cc2-c2ccc(S(C)=O)cc2)cc1` (stereo not drawn)?
Answer: outcome [3]: inactive; outcome [4]: inactive; AC50 [8]: 16.7 µM (active)

From PubChem BioAssay (EPA / NIEHS)
